Laboratory results taken from PubChem BioAssay (Tox21).
Results filed as inconclusive are left out. Values without a mark were called inactive. Active and inactive are the calls of the source. Calls come from the whole dose curve; as a rule, active = well fitted cell-killing curve with a large enough effect in the repeat runs; inconclusive = weak or mixed curves, or effect the other way; inactive = flat fitted curve, though single readings scatter.

Experiment: qHTS RealTime-Glo MT Cell Viability Assay in HEK293 cells - 0 hour (AID 1224880); note: nearly all actives have a fitted effect of over 45% in size; for activity change, negative = cytotoxicity: top concentration of the series differs between compounds
Conditions: RealTime-Glo luminescence; series mostly up to 76.8 µM; activity change, negative = cytotoxicity: at the top concentration
Text: U.S. Tox21 Program National Center for Advancing Translational Sciences [NCATS] NIH Chemical Genomics Center [NCGC] U.S. Environmental Protection Agency [EPA] National Institutes of Environmental Health Sciences [NIEHS] National Toxicology Program [NTP] U.S. Food and Drug Administration [FDA] Tox21 Assay Overview: Measure of cell viability is critical in the cell-base assay. Analysis of cell viability is necessary for the characterization of cell responses to cytotoxic drugs and environmental stress. A RealTime-Glo MT Cell Viability Assay to monitor cell viability in real time of continues cell culture during 40 hours of compound treatment was used to screen Tox21 10K library compounds in Hek293 cells. The RealTime-Glo MT Cell Viability Assay is a nonlytic, homogeneous, bioluminescent method to measure cell viability in real time using a simple, plate-based method. The assay involves adding NanoLuc luciferase and a cell-permeant prosubstrate to cells in culture. Viable cells reduce the proprietary prosubstrate to generate a substrate for NanoLuc luciferase. This substrate diffuses from cells into the surrounding culture medium, where it is rapidly used by the NanoLuc Enzyme to produce a luminescent signal. The signal correlates with the number of viable cells, making the assay well suited for cytotoxicity studies.
Tox21 Assay Protocol Summary: The mixture of Hek293 cell suspension and reagents were dispensed at 600cells/6 ul/well in 1536-well tissue culture treated black solid bottom plates using a Multidrop dispenser. After the assay plates were incubated at a 37 C/5% CO2 incubator for 5 hours, 23 nL of compounds dissolved in DMSO, positive and negative controls was transferred to the assay plate by a pintool work station. The plates were incubated at 37 C for 40 hours. The luminescence intensity were measured at 0h, 8h, 16h, 24h, 32h and 40h time points using ViewLux plate reader during compound treatment.
% is set by controls: 0 for no effect and ±100 for the full control effect; potency is the fitted concentration of half-maximal effect.

Row | SMILES | activity change, negative = cytotoxicity | Potency
1 | CCCCCCCC/C=C\CCCCCCCC(N)=O | -1.34% | 
2 | Cc1occc1S | -2.85% | 
3 | O=C(/C=C/c1ccc(O)c(O)c1)O[C@@H]1C[C@](O)(C(=O)O)C[C@@H](O)[C@H]1O | -2.66% | 
4 | Cc1cc(C)c(S(=O)(=O)O)cc1N=Nc1cc(S(=O)(=O)O)c2ccccc2c1O | -19.5% | 
5 | CCCC(=O)OCC | -0.294% | 
6 | Cc1ccc(O)c([C@H](CCN(C(C)C)C(C)C)c2ccccc2)c1 | 16.1% [at 35.3 µM] | 
7 | N#Cc1cc2ccccc2c2ccccc12 | -0.304% | 
8 | CCC(C)N(C)C(=O)c1cc2ccccc2c(-c2ccccc2Cl)n1 (stereo not given) |  | 31.7 µM (active)
9 | C=CC(C)(CCC=C(C)C)OC(=O)c1ccccc1 (stereo not given) | -12.6% | 
10 | O=C(CC(=O)c1ccccc1)c1ccccc1 | 2.42% | 
11 | OCC1CC2CC1C1CCC(CO)C21 (stereo not given) | 13.7% | 
12 | CC(Cc1cccc(C(F)(F)F)c1)NCCOC(=O)c1ccccc1 (stereo not given) | 25.2% [at 35.3 µM] | 
13 | O=C(O)COC(=O)Cc1ccccc1Nc1c(Cl)cccc1Cl | -1.76% [at 35.3 µM] | 
14 | N#CCc1cccc(C(F)(F)F)c1 | 0.259% | 
15 | O=C(c1ccccc1)c1ccc2n1CCC2C(=O)O (stereo not given) | -3.62% [at 35.3 µM] | 
16 | O=C1Nc2cc(Cl)ccc2Oc2ccccc21 | -0.502% [at 35.3 µM] | 
17 | CCCCOCCOCCOCCOCCO | 6.34% | 
18 | CC(=O)N(CC(=O)N(C)C)c1ccccc1 | -13% [at 35.3 µM] | 
19 | Oc1ccc(C(O)CNCCCCCCNCC(O)c2ccc(O)c(O)c2)cc1O (stereo not given) | 2.56% [at 35.3 µM] | 
20 | CCOc1cc(OCC)c(C(=O)CCC(=O)O)cc1OCC | -3.55% [at 35.3 µM] | 

Row | SMILES | activity change, negative = cytotoxicity | Potency
21 | Nc1nc(CC(=O)O)cs1 | -3.52% | 
22 | Cc1ccc(C(C)c2ccc(C)c(C)c2)cc1C | -15.4% | 
23 | Cc1nc2ccccc2n1Cc1ccc(Cl)cc1 | 0.763% [at 35.3 µM] | 
24 | CCN(CC)CCc1nc(-c2ccccc2)no1 | -2.42% [at 35.3 µM] | 
25 | O=C1[C@H](CC[C@H](O)c2ccc(F)cc2)[C@@H](c2ccc(O)cc2)N1c1ccc(F)cc1 | 3.3% [at 35.3 µM] | 
26 | CC(C)c1ccc2c(C(C)C)cc(C(C)C)c(S(=O)(=O)O)c2c1 | -10.9% | 
27 | O=C(CCN1CCN2CCCC2C1)N1c2ccccc2Sc2ccc(Cl)cc21 (stereo not given) | -6.17% [at 15.8 µM] | 
28 | Cc1cccc(C(C)(C)C)c1O | 2.19% | 
29 | C[Si](C)O[Si](C)(C)O[Si](C)(C)O[Si](C)C | 11.5% | 
30 | O=C(Nc1ccccc1)OCC(CN1CCCCC1)OC(=O)Nc1ccccc1 (stereo not given) | -5.16% [at 35.3 µM] | 
31 | CC(C)(C)c1cc(CO)cc(C(C)(C)C)c1O | -3.32% | 
32 | CCOC(=S)SSC(=S)OCC | 2.07% | 
33 | CC1(C)[C@H]2CC[C@]1(C)[C@H](O)C2 | 1.45% | 
34 | OC(CCN1CCCCC1)(c1ccccc1)C1CCCCC1 (stereo not given) | 25.8% [at 35.3 µM] | 
35 | CC(C)c1cccc(C(C)C)c1NC(=O)NS(=O)(=O)c1cc(C(C)(C)O)co1 | -1.55% | 
36 | COC(=O)C(C)=O | -7.73% | 
37 | O=C(NN1CCCC1)NS(=O)(=O)c1ccc(Cl)cc1 | 9.03% [at 35.3 µM] | 
38 | CCOc1nc2cccc(C(=O)O)c2n1Cc1ccc(-c2ccccc2-c2nn[nH]n2)cc1 | -22% [at 35.3 µM] | 
39 | C[C@@H](C1=C(CCN(C)C)Cc2ccccc21)c1ccccn1 | 23.4% [at 35.3 µM] | 
40 | N#Cc1c(F)cccc1F | 1.59% | 
